Source: PubChem BioAssay
SRC1 inh: inhibitors of human steroid receptor coactivator 1 (SRC1); Q15788; 360,000 tested, 0.12% active; inhibition, % at 3.6 µM; HEK293 GAL4-SRC1 luciferase reporter, luminescence;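 active = inhibition above the campaign mean plus 3 SD, with each screening campaign given its own cutoff, cut at about 60% in these data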;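 also: 0% = DMSO treated cells and 100% = gossypol at 36 µM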
NR2F2 inh: blocks human COUP-TFII nuclear receptor | HEK293T NGFI-A luciferase reporter, luminescence | P24468 | 370,000 tested, 0.7% active | AID 686940 | inhibition, % at 8.6 µM;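 active = inhibition above a per-plate cutoff, mean inhibition of test wells between control levels plus 3 SD, cut at about 38% in these data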;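 also: cells cotransfected with COUP-TFII expression vector driving the NGFI-A reporter; 0% = median of COUP-TF2 test wells and 100% = reporter-only cells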
NR5A2 inv ag: inverse agonists of human LRH-1 (NR5A2) | O00482 | HEK293T StAR-luciferase reporter, LRH-1 transfected, 24 h | inhibition, % at 3.6 µM | 360,000 tested, 0.13% active | AID 602396;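 active = inhibition above the mean inhibition of all tested compounds plus 3 SD, cut at about 73% in these data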;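 also: 0% = DMSO wells and 100% = reporter-only cells lacking LRH-1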
SRC2 inh: inhibits human steroid receptor coactivator 2; HEK293 GAL4-SRC2 luciferase reporter, luminescence; inhibition, % at 9 µM; 370,000 tested, 0.17% active; AID 651957;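 active = inhibition above the mean inhibition of all tested compounds plus 3 SD, set per campaign, cut at about 52% in these data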;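 also: 0% = DMSO treated cells and 100% = cells given Gossypol at 36 µM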
SRC3 inh: inhibitors of human steroid receptor coactivator 3 (SRC3); Q9Y6Q9; HEK293 GAL4-SRC3 luciferase reporter, luminescence; inhibition, % at 3.6 µM; 360,000 tested, 0.17% active;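 active = inhibition above a per-campaign cutoff, the mean of all compounds plus 3 SD, cut at about 60% in these data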;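 also: 0% = DMSO-treated cells and 100% = gossypol-treated cells at 36 µM; higher means less SRC3-driven luciferase light from the GAL4 reporter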
GalR3 antag: blocks the human galanin receptor 3 | 360,000 tested, 0.44% active | inhibition, % at 3 µM | AID 651719 | HEK293 GalR3-CNG cAMP membrane potential fluorescence; galR3 body fused to GalR1 C-terminus | O60755;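 active = inhibition above the screen-wide average plus 3 SD, cut at about 13% in these data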;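 also: forskolin and galanin both at EC90 stimulate the cells; cAMP rise reported by CNG channel membrane potential dye signal; 0% = forskolin plus galanin with DMSO and 100% = forskolin alone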
GalR3 antag conf: confirmation of human galanin receptor 3 antagonists | shares compounds with GalR3 antag | HEK293 GalR3 CNG cAMP biosensor, membrane potential fluorescence; galR3 fused to GalR1 carboxy tail; challenged with forskolin and galanin at EC90 | inhibition, % at 3 µM | 1,600 tested, 59% active;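 active = inhibition above the primary screen's cutoff, the mean inhibition of all screened compounds plus 3 SD, cut at about 13% in these data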;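 also: 0% = forskolin plus galanin and 100% = forskolin alone with DMSO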
HEK-CNG parental: parental cell agonism counter-screen for GalR3 antagonists; shares compounds with GalR3 antag; HEK293-CNG parental cells, cAMP membrane potential fluorescence; normalised: DMSO wells 0%, forskolin wells 100%; activation, % at 3 µM; 1,600 tested, 10% active; AID 652268; in the data active = activation above about 1.3%
Numbers without * were called inactive; . = no result given. Sampled rows, rich in hits. Any-hit rate of the full collection: about 1.1%.

SMILES | SRC1 inh | NR2F2 inh | NR5A2 inv ag | SRC2 inh | SRC3 inh | GalR3 antag | GalR3 antag conf | HEK-CNG parental
Cc1cc(=O)[nH]c2ccc(S(=O)(=O)NC3CCCCC3)cc12 | 2 | -42 | 16 | -25 | 2 | 13* | 38* | 0
Cc1ccc(S(=O)(=O)NN2C(=O)c3ccccc3NC2c2ccccn2)cc1 (stereo not drawn) | 5 | 13 | 1 | 17 | 8 | 14* | -1 | 0
CC(C)(C)NC(=O)COC(=O)c1snc(C(=O)NC2CCCCC2)c1N | 17 | 67* | 30 | 36 | 15 | 101* | 123* | -1
CC1(C)CC(=O)/C(=C(/O)CCCN2C(=O)c3ccccc3C2=O)C(=NC(C)(C)C)C1 | 1 | 12 | 12 | 18 | 6 | -1 | . | .
CC(O)CN(CC(C)O)c1ccc2c(c1)Cc1cc([N+](=O)[O-])ccc1-2 (stereo not drawn) | -11 | -11 | 15 | 0 | -36 | 13* | 27* | 1.4*
CC(CCc1ccc(O)cc1)NCc1ccc(Br)cc1 (stereo not drawn) | -7 | -17 | -2 | -21 | -9 | 31* | 58* | 1
COc1ccc(C(=O)N2CCCC(c3ccccc3)C2)cc1 (stereo not drawn) | -11 | -2 | -16 | -28 | 13 | -1 | . | .
COc1cccc(CN(CC(=O)NC2CCCCC2)C(=O)c2csnn2)c1 | -29 | 9 | 5 | 8 | -8 | -9 | . | .
O=C(N=C1SC2CS(=O)(=O)CC2N1c1ccc(F)cc1)C1CCCCC1 (stereo not drawn) | -8 | -13 | -1 | 19 | 11 | 0 | . | .
COc1cc(NC(=O)COC(=O)C2CC(O)CN2S(=O)(=O)c2ccc(Cl)cc2)c(C)cc1[N+](=O)[O-] (stereo not drawn) | 0 | -24 | -13 | -5 | -17 | 24* | 47* | 0
CCOc1ccc(/C=C2\SC(=S)N(CCC(=O)Nc3ccc(C(=O)O)cc3)C2=O)cc1 | -2 | 1 | 4 | -8 | -5 | -9 | . | .
Nc1ncnc2c1ncn2[C@@H]1O[C@H](CO)C[C@H]1O | -5 | -11 | 5 | -12 | -9 | 16* | 30* | 0
COc1ccc(CCN2C(=O)CSC2c2ccc(OC)c(OC)c2)cc1OC (stereo not drawn) | 3 | 0 | 4 | -23 | 10 | -4 | . | .
CC(NCC1COc2ccccc2O1)C(=O)NCc1ccccc1 (stereo not drawn) | 8 | 7 | 1 | 11 | 7 | 13* | 7 | 0
O=C(Cc1csc(N2CCOCC2)n1)N/N=C/c1cccc(O)c1 | 0 | . | 2 | . | -19 | . | . | .
O=C(CN1C(=O)S/C(=C\c2ccccc2)C1=O)Nc1cc([N+](=O)[O-])ccc1O | 7 | 3 | 13 | 0 | -3 | -9 | . | .
COc1ccc(NC(=O)c2ccccc2SCc2ccccc2)cc1 | 2 | 23 | 7 | 1 | -18 | -9 | . | .
C=CCSc1nsc(NC(=O)Nc2ccc(F)cc2)n1 | 17 | 54* | 21 | -1 | 55 | 69* | 40* | 0
Cc1ccc(CNC(=O)[C@H]2O[C@@H](n3cnc4c(N)ncnc43)[C@H](O)[C@@H]2O)o1 | -26 | -44 | 9 | -23 | -8 | 81* | 78* | 0
COc1ccc(/C=C2\SC(=O)N(CCNC(=O)C3=COCCO3)C2=O)cc1 | -97 | -14 | -97 | -31 | -71 | 31* | 21* | 0
O=[N+]([O-])c1cccc(C2=NCCC(c3ccccc3)O2)c1 (stereo not drawn) | 2 | -55 | -21 | -19 | -15 | 22* | 4 | 0
CCC(NC(=O)c1ccccc1NC(=O)C(C)(C)C)C(=O)N1CCCC1 (stereo not drawn) | 2 | 2 | 20 | -28 | 12 | 15* | 7 | 0
COC(=O)CNC(=O)CN1c2cccc3cccc(c23)S1(=O)=O | -12 | -12 | -18 | 14 | 4 | 13* | 0 | 0
COc1ccc(/C=C2\SC(=S)N(CCCC(=O)N3CCN(C)CC3)C2=O)cc1 | 20 | 24 | 16 | 36 | 12 | -7 | . | .
